In PubChem BioAssay (NCATS):
Records with an inconclusive call do not appear. A number with no mark means an inactive call. Calls come from the whole dose curve; as a rule, active = well fitted cell-killing curve with a large enough effect; inconclusive = small, poorly fitted or top-dose-only effect; inactive = flat fitted curve, though single readings scatter.

Experiment: Cell Viability - LYMP2-019 (AID 973);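 note: cells exposed to compound for 24 h at 37 °C; 0% = DMSO alone and full effect = 92 µM tetraoctylammonium bromide; nearly all actives have a fitted effect of over 55% in size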
Conditions: LYMP2-019 lymphoblastoid cell line viability; series mostly up to 92.2 µM; activity change, negative = cytotoxicity: at the top concentration
Source text: NIH Chemical Genomics Center [NCGC]
NIH Molecular Libraries Screening Centers Network [MLSCN]
National Institutes of Environmental Health Sciences [NIEHS]
National Toxicology Program [NTP]
We have developed a 1536-well cell-based assay for quantitative high throughput screening (qHTS) against a number of cell lines to determine in vitro cytotoxicity of small molecules. This particular assay uses a human lymphoblastoid cell line (LYMP2-019) purchased from Coriell Institute for Medical Research.
NCGC Assay Protocol Summary:
The CellTiter-Glo luminescent cell viability assay (Promega) is a homogeneous method to measure the number of viable cells in culture. The end point readout of this assay is based on quantitation of intracellular ATP, an indicator of metabolic activity, using the luciferase reaction. Luciferase catalyzes the oxidation of beetle Luciferin to oxyluciferin and light in the presence of ATP. The luminescent signal is proportional to amount of ATP present.
Using the CellTiter-Glo luminescent cell viability assay, the amount of cellular ATP was measured in the lymphoblastoid cell line with complete culture medium following compound treatment for 24 hours. The assay was performed in opaque white Kalypsys 1536-well plates. In the screen, tetraoctylammonium bromide was used as positive control. Library compounds were measured for their ability to cause acute toxicity in the cell line, as reflected by a decrease in intracellular ATP levels, in a concentration-dependent manner. […] AC50 values were determined from concentration-response data modeled with the standard Hill equation.
qHTS protocol for CellTiter Glo lymphoblastoid cellular assay
[Step] [Parameter] [Value] [Description]
1. Reagent; 5 uL; 2500 lymphoblastoid cells/well
2. Time; 5 hr; 37 C incubation
4. Controls; 23 nL; Tetraoctylammonium bromide 6.4pM to 92 uM
5. Time; 24 hr; 37 C incubation
6. Reagent; 5 uL; CellTiter Glo reagent
7. Time; 30 min; Room Temperature
8. Detection; Luminescence; Viewlux plate reader
Keywords: cell viability, cytotoxicity, lymphoblastoid cell line, luminescence, NTPHTS, NTPHTS_NCGC, NIEHS, DSSTox, MLSMR, MLSCN, NIH Roadmap, qHTS, NCGC

Compound | activity change, negative = cytotoxicity [%]
CC(C)COC(=O)c1ccccc1C(=O)OCC(C)C | -6.9
CC(=O)/C=C/c1ccccc1 | -12.7
CCOC(=O)c1ccccc1N | -10.5
O=Cc1ccccc1 | -14.4
COC(=O)c1ccccc1C(=O)OC | 3.58
Oc1ccccc1Cl | -2.5
c1ccc2c(c1)-c1cccc3cccc-2c13 | -8.21
CC(C)(c1ccc(OCC2CO2)cc1)c1ccc(OCC2CO2)cc1 (stereo not drawn) | -27.4
Oc1c(Cl)c(Cl)c(Cl)c(Cl)c1Cl | -15
COC1=CC(=O)OC(CCc2ccc3c(c2)OCO3)C1 (stereo not drawn) | -22.9
Cc1ccccc1O | -7.1
c1ccc(Nc2ccc3ccccc3c2)cc1 | -1.05
CCOc1cc(C=O)ccc1O | -5.39
